Test results: PubChem BioAssay (NCI)
Compounds without any hit were thinned out: in the full panel of roughly 83,000, 20% have a hit.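 Percent growth is the endpoint: 0 to 100 indicates growth inhibition (40 means 60% inhibition), 0 means no net growth, and negative values indicate cell death.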 Unmarked numbers belong to inactive results. Activity calls are given as the source filed them. The calls were made as follows: active = growth percent below 10; inactive = the rest.

Tests used:
Experiment in all cases: NCI-60 one-dose screen, 48 h (100 = growth as untreated, 0 = no growth, -100 = all killed)
Details in all cases: 10 µM unless noted
[1] = test system: NCI-H23 lung
[2] = test system: NCI-H226 lung
[3] = test system: NCI-H322M lung
[4] = test system: NCI-H460 lung
[5] = test system: HOP-92 NSCLC
[6] = test system: NCI-H522 lung
[7] = test system: A549/ATCC NSCLC
[8] = test system: 786-0 renal
[9] = test system: COLO 205 colon

| Structure (SMILES) | growth [1] | growth [2] | growth [3] | growth [4] | growth [5] | growth [6] | growth [7] | growth [8] | growth [9] |
| --- | --- | --- | --- | --- | --- | --- | --- | --- | --- |
| COc1cc2c(cc1-c1c(C)noc1C)ncc1nc(C3CCOCC3)n(C3CCC(OC(F)F)CC3)c12 (stereo unspecified) | 56.7% | 67.9% | 52.4% | 72.6% | 21.8% | 3.74% (active) | 57.4% | 51.8% | 22.6% |
| COc1ccc(Nc2nc(Nc3cc(C)[nH]n3)c3cc(OC)c(OC)cc3n2)cc1 | -74.7% [20 µM] (active) | -47.2% [20 µM] (active) | -100% [20 µM] (active) | -75.9% [20 µM] (active) | -84.6% [20 µM] (active) | -39.1% [20 µM] (active) | -61.2% [20 µM] (active) | -83.3% [20 µM] (active) | -61% [20 µM] (active) |
| Cc1cc2c(c(C)n1)CN(C(=O)Nc1nc(-c3cncs3)ccc1N)C2 | 104% | 107% | 97.8% | 106% |  | 87.5% | 111% | 102% | 110% |
| O=C(OCc1ccc2c(Br)cc(Br)c(O)c2n1)N1CCN(C(=O)c2cc3ccccc3[nH]2)CC1 | 39.4% | 39.5% | 44.9% | 12% | 25.7% | 37.5% | 12.7% | 49.3% | 50.6% |
| CCOC(=O)c1cc(C(=O)c2cc(OC)cc(OC)c2)n2ccccc12 | 67.3% | 73.5% | 86.3% | 15% | 64.3% | 40.9% | 35.7% | 36.4% | 13.5% |
| COC(=O)[C@H]1Cc2c([nH]c3ccccc23)[C@H](c2ccc3c(c2)OCO3)N1 | 99.7% | 98.5% | 98.9% | 106% | 84.9% | 83.2% | 105% | 98.5% | 118% |
| CN1C(=O)N(C)C2C1NN=c1s/c(=C\c3ccccc3F)c(=O)n12 (stereo unspecified) | 33.1% | 57.8% | 37.3% | 3.14% (active) | 76.8% | -8.56% (active) |  | 36% | 8.94% (active) |
| Cc1ccc(C23CCC(=O)N2CCc2cncn23)cc1 (stereo unspecified) | 97.4% | 96.2% | 99.3% | 110% | 87.2% | 87.9% | 96.7% | 108% | 98.6% |
| C=C(C)Cn1c(SCC(=O)c2cccs2)nc2sc3c(c2c1=O)CCCC3 | 72.8% | 58.3% | 67.9% | 8.41% (active) | 92.4% | 58.1% | 41.1% | 52.6% | 43.6% |
| O=C(Nc1ncc(Cc2ccccc2)s1)c1cc(-c2ccccc2)nc2ccccc12 | 89.3% | 89.3% | 99.1% | 101% | 84.1% | 87.6% |  | 105% | 100% |
| COc1ccc2c(c1)C(c1c[nH]c3ccccc13)(c1c[nH]c3ccccc13)CCO2 | 53.3% | 64.1% | 66.1% | 47.4% | 35.6% | 6.18% (active) | 24.1% | 58.8% | 39.9% |
| COc1cc2c(c(OC)c1OC)CCC(c1cccc(NC(=O)c3cccc(Cl)c3)c1)O2 (stereo unspecified) | 92.7% | 79.8% | 90.3% | 96.9% | 83.1% | 62.1% | 85% | 96.7% | 94.2% |
| O=c1c(/C=C/c2c(O)ccc3ccccc23)nnc2sc(-c3cccc([N+](=O)[O-])c3)nn12 | 61.6% | 64.2% | 41.1% | 26.5% | 65.7% | 86.3% | 45.7% | 57% | 84.4% |
| CCN(CC)CCOc1ccc(/C(=C(\C)Cc2ccc(OC)cc2)c2ccc(O)cc2)cc1 | 59.2% | 74.6% | 54.5% | -36.4% (active) | 2.96% (active) | -9.94% (active) | 19.4% | -37.1% (active) | -72.1% (active) |
| CCCCC#Cc1c(I)n(C2OC(CO[Si](C)(C)C(C)(C)C)C3OC(C)(C)OC32)c(=O)[nH]c1=O (stereo unspecified) | 78% | 88.2% | 84.3% | 107% | -30.5% (active) | 79.9% | 94% | 82.4% | -59.1% (active) |
| O=C(O)CCCN1C(=O)CSC1=S | 104% | 111% | 100% | 101% |  | 93.3% | 105% | 102% | 120% |
| CS(=O)(=O)Nc1cc(-c2ccc3ncnc(Nc4cccc(Cl)c4)c3c2)cnc1Cl | 6.5% (active) | 11.8% | 1.07% (active) | 7.81% (active) | -22.5% (active) | 2.07% (active) | -13.4% (active) | 5.7% (active) | -49.4% (active) |
| CCOC(=O)/C=C1\S/C(=N\Nc2cc(=O)[nH]c3ccc(OC)cc23)N(c2ccccc2)C1=O | 94% | 93.2% | 101% | 110% |  | 83.3% | 104% | 94.4% | 95.7% |
| C=C1C(=O)O[C@H]2[C@H]1CC/C(COC(=O)NCc1ccc(Cn3c(=O)sn(CCCC)c3=O)cc1)=C\CC[C@@]1(C)O[C@@H]21 | 80.8% | 78.5% | 105% | 95.4% | -6.79% (active) | -55.8% (active) | 93.5% | 41.8% | -25% (active) |
